Assay [1] in a line: binders of probe aFSTL3 on microarray, primary screen, stem cell growth factor project, biochemical, small-molecule microarray, fluorescence 635/667 (AID 1064).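 Note: measures binding of the biotinylated anti-FSTL3 antibody to printed compounds.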 The note with it: higher = more signal.
Assay [2] is described as follows: binders from COS7 lysate, DM2A8 probe, primary screen, torsin A project, cell lysate, small-molecule microarray, fluorescence 635/667 (AID 1065). The note with it: higher = more signal, COS7 lysate expressing mutant human TOR1A.
A short description of assay [3]: binders of probe aFGF2 on microarray, primary screen, stem cell growth factor project, biochemical, small-molecule microarray, fluorescence 635/667 (AID 1067).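 Note: measures binding of biotinylated aFGF2 protein to printed compounds on slides; z-score merges feature fluorescence and signal-to-noise across triplicate slides.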 The conditions noted are these: higher = more signal.
Assay [4] in a line: binders of probe aFGF10 on microarray, primary screen, stem cell growth factor project, biochemical, small-molecule microarray, fluorescence 635/667 (AID 1071).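 Note: score merges 667 nm spot intensity and signal to noise from triplicate slides.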 The conditions noted are these: higher = more signal.
Assay [5] has as its target Neurogenic locus notch homolog protein 2 (Homo sapiens) (UniProt Q04721). Nature of the assay: Notch2 binders on small-molecule microarrays, primary screen, biochemical, small-molecule microarray, 635 nm fluorescence, stem cell growth factors (AID 1073). The conditions noted are these: Notch2 binding, higher = more signal.
The target in assay [6] is Pro-neuregulin-1, membrane-bound isoform (Homo sapiens) (UniProt Q02297). Nature of the assay: NRG1 binders on small-molecule microarrays, primary screen, psychiatric disease protein project, biochemical, small-molecule microarray, fluorescence 635/667 (AID 1075).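 Note: score combines 667 nm spot fluorescence with signal to noise.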 The conditions noted are these: NRG1 binding, 635 nm fluorescence, higher = more signal.
Assay [7] deals with Neuregulin-1 EGF-like domain. Nature of the assay: binders of neuregulin-1 EGF-like domain, primary screen, biochemical, small-molecule microarray, 635 nm fluorescence (AID 1081).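 Note: binding of the protein to compounds printed on small-molecule microarray slides.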 The conditions noted are these: small-molecule microarray binding, higher = more signal.
The nature of assay [8]: FRG1 promoter luciferase signal modulators, primary screen, FRG1 inhibition for FSHD, cell-based, C2C12 myotubes, firefly/Renilla luciferase, luminescence (AID 1084). The note with it: higher = more signal, called active from +8 up or from −8 down.
Assay [9] can be described thus: binders of probe aFST on microarray, primary screen, stem cell growth factor project, biochemical, small-molecule microarray, fluorescence 635/667 (AID 1086).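 Note: score merges 667 nm fluorescence with signal-to-noise of each printed compound spot.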 The note with it: higher = more signal.
Assay [10] in a line: binders of probe aHhip on microarray, primary screen, stem cell growth factor project, biochemical, small-molecule microarray, fluorescence 635/667 (AID 1087).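 Note: score merges spot fluorescence at 667nm with spot signal to noise ratio.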 The note with it: higher = more signal.
In assay [11] the test system is PRMT1 (protein arginine N-methyltransferase 1). Nature of the assay: PRMT1 binders on small-molecule microarrays, primary screen, biochemical, small-molecule microarray, 635 nm fluorescence (AID 1088).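 Note: binding of Prmt1 protein to compounds spotted on small-molecule microarray slides.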 The note with it: small-molecule microarray binding, higher = more signal.
The nature of assay [12]: yeast growth modulation, basal conditions, primary screen, YJM789 clinical isolate, OD600, 24 h (AID 1089).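 Note: growth of clinical yeast isolate S. cerevisiae YJM 789 seeded 1000 cells per well; test concentration not given here.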 The conditions noted are these: S. cerevisiae YJM789 growth, higher = more signal, called active from +8 up or from −8 down.
The nature of assay [13]: fission yeast growth modulation, primary screen, strain 972, OD600, 24 h, no modulator (AID 1090).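 Note: basal condition with compound alone and no growth modifier present; test concentration not given here.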 The conditions noted are these: S. pombe 972 growth, higher = more signal, called active from +8 up or from −8 down.
Assay [14] in a line: S. cerevisiae growth modulation with rapamycin, primary screen, strain BY4716, OD600, 96 h (AID 1091). Note: test concentration not given here. The conditions noted are these: higher = more signal, called active from +8 up or from −8 down.
Assay [15] has as its target Torsin-1A-interacting protein 2 (Homo sapiens) (UniProt Q8NFQ8). Kind of assay: LULL1 binders on small-molecule microarray, primary screen, cell lysate, human LULL1 lysate, 635/667 nm fluorescence (AID 1092).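 Note: score merges per-feature 667 nm fluorescence with signal-to-noise.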 The note with it: hLULL1 lysate binding, 635 nm fluorescence, higher = more signal.
Assay [16] in a line: E. coli growth modulation, two-sided OD650, primary screen, E. coli filamentation project, strain DRC41, 24 h (AID 1093).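 Note: MC1000 strain lacking acrAB efflux and sulA so SOS filamentation is blocked; test concentration not given here.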 The note with it: OD650, 24 h, higher = more signal, called active from +8 up or from −8 down.
A short description of assay [17]: small-molecule microarray binders of probe aLefty2, primary screen, biochemical, biotinylated probe, 635/667 nm fluorescence (AID 1094).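 Note: score merges spot fluorescence near 667 nm with spot signal-to-noise ratio.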 The conditions noted are these: higher = more signal.
In assay [18] the test system is Noggin (protein binding on small-molecule microarray). Nature of the assay: Noggin binders on small-molecule microarray, primary screen, biochemical, 635/667 nm fluorescence (AID 1095).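 Note: score merges 667 nm feature fluorescence with signal to noise over triplicate slides.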 The note with it: 635 nm fluorescence, higher = more signal.
Assay [19] concerns the target Neurogenic locus notch homolog protein 3 (Homo sapiens) (UniProt Q9UM47). Kind of assay: NOTCH3 binders on small-molecule microarray, primary screen, biochemical, 635/667 nm fluorescence (AID 1096). The note with it: NOTCH3 binding, 635 nm fluorescence, higher = more signal.
Assay [20] can be described thus: small-molecule microarray binders of probe aEGFR, primary screen, biochemical, biotinylated probe, 635/667 nm fluorescence (AID 1097).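 Note: probe is a biotinylated anti-EGFR antibody binding compounds printed on slides; score combines fluorescence near 667 nm and signal to noise of each spot.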 The conditions noted are these: higher = more signal.

The structures appear in SMILES notation. Activity calls are given as the source filed them.

We go through 5 molecules from PubChem BioAssay.

Sequence of Neurogenic locus notch homolog protein 2 (Homo sapiens) (Q04721 whole entry, looked up, canonical isoform): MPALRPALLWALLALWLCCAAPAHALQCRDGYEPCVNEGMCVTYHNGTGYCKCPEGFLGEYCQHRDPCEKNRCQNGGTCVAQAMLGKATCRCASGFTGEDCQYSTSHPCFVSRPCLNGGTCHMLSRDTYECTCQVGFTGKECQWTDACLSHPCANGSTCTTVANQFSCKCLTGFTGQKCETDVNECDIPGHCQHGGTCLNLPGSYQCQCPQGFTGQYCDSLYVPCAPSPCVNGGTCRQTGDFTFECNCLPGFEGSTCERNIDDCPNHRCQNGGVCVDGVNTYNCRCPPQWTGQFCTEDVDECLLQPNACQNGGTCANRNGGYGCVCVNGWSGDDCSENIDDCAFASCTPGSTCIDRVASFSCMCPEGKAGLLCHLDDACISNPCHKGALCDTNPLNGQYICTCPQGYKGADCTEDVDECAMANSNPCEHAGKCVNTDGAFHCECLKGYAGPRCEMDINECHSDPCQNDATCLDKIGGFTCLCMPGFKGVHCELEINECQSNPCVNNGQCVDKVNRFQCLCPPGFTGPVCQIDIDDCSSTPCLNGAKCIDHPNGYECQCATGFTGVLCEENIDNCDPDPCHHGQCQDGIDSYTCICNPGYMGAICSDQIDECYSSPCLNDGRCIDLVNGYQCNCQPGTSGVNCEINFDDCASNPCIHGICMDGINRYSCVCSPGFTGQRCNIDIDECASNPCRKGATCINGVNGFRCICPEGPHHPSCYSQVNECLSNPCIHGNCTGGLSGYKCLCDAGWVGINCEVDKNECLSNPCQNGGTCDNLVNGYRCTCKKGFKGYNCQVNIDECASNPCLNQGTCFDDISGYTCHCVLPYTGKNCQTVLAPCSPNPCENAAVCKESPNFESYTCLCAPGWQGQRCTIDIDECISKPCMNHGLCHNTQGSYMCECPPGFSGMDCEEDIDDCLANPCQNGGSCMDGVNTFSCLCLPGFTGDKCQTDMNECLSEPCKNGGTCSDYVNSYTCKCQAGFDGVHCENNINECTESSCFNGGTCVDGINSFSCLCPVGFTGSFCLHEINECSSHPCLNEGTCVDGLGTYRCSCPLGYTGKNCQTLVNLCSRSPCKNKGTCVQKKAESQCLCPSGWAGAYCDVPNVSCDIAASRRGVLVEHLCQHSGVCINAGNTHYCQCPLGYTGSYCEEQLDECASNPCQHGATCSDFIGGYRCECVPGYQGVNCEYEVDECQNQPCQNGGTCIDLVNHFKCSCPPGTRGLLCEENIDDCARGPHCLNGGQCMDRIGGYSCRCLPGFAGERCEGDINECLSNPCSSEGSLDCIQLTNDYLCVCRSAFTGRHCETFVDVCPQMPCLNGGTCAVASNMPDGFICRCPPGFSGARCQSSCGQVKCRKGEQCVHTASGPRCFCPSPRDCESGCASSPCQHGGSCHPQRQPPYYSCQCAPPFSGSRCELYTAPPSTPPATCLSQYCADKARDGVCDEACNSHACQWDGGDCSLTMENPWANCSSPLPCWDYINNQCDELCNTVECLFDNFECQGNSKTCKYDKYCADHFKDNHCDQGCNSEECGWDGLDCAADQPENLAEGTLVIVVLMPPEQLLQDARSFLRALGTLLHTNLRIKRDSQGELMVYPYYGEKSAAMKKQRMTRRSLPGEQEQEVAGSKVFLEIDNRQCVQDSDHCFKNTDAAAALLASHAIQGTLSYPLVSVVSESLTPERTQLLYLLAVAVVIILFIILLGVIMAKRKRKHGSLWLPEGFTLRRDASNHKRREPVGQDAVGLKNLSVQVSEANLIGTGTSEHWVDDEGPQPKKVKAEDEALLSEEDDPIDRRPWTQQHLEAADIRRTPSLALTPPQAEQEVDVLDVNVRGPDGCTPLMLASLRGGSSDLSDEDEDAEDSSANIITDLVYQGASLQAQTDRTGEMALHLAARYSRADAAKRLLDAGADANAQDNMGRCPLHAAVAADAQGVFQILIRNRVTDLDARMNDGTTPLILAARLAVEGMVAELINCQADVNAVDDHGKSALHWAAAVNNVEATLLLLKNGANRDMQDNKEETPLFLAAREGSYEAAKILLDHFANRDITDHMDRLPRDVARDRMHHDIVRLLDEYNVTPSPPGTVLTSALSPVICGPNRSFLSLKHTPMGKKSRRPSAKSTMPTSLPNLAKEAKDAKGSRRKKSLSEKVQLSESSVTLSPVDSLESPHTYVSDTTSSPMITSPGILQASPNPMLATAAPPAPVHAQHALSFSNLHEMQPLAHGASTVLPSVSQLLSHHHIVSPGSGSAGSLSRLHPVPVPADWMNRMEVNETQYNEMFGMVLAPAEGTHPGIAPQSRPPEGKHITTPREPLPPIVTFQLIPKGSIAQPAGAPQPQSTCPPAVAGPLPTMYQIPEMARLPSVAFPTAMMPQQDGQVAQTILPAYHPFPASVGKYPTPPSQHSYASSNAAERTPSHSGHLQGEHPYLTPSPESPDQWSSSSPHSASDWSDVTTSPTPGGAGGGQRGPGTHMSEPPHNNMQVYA
Sequence of Pro-neuregulin-1, membrane-bound isoform (Homo sapiens) (Q02297 whole entry, looked up, the tested form may be a part, canonical isoform): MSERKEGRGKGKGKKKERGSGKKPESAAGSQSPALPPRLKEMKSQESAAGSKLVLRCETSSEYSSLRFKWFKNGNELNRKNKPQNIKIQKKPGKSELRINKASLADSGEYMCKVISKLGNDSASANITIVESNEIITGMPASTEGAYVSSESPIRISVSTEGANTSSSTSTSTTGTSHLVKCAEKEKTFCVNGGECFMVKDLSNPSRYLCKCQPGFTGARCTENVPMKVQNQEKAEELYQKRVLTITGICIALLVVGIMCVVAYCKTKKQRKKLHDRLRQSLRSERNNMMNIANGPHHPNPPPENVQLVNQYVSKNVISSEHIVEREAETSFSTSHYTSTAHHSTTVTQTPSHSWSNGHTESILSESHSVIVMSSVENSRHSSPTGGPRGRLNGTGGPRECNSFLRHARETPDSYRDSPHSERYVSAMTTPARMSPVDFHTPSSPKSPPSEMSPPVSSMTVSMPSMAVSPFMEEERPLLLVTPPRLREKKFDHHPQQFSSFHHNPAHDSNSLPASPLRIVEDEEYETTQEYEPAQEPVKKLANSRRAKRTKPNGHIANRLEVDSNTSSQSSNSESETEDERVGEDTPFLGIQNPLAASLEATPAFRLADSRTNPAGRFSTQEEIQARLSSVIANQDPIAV
Sequence of Torsin-1A-interacting protein 2 (Homo sapiens) (Q8NFQ8 whole entry, looked up): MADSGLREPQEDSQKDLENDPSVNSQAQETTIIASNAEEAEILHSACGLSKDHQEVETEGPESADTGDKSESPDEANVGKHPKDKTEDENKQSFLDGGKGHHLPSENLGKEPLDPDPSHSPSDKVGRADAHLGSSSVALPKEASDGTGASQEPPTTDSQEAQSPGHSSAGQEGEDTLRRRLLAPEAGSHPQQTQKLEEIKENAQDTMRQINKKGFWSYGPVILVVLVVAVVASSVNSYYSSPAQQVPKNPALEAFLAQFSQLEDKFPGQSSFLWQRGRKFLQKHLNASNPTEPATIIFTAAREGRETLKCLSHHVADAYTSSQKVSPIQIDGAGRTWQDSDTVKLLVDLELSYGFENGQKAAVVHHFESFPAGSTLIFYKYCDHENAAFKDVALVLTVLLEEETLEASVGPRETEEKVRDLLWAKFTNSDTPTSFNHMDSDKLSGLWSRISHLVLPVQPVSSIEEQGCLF

Turning to `O=C(NC1CC1)[C@@H]1c2ccccc2C(=O)N(Cc2cc(C(F)(F)F)cc(C(F)(F)F)c2)[C@H]1c1ccc(CO)cc1`, the composite z-score in assay [1] was -0.758; in [2], 0.332; in assay [3], -0.223; in [4], 0.0757; in [5], -0.134; in assay [6], 1.4. Further, the composite z-score is 1.36 in [7]; -0.131 in assay [9]; -0.863 in [10]; 1.43 in assay [11]; 2.92 in assay [15]; -0.508 in assay [17]. Moreover, the results for the composite z-score in assay [18], in assay [19] and in [20] were 0.76, 0.491 and -0.399, respectively. The z-score in assay [8] is 0.102 (inactive); in assay [12], -0.523 (inactive); in assay [13], -1.38 (inactive); in assay [14] it was -0.108 (inactive); in [16] it was -0.275 (inactive).

On to `O=C1[C@@H]2[C@@H](CC(COc3ccccc3)=C([C@H](O)CCc3ccccc3)[C@@H]2CO)C(=O)N1Cc1ccccc1`, for which the composite z-score in assay [1] was -0.379; in assay [2], 0.364; in assay [3] it was -0.187; in assay [4], 0.0395; in assay [5] it was 0.719; in assay [6] it was 0.433. Moreover, the composite z-score is 1.01 in assay [7]; 0.391 in [9]; 0.0176 in assay [10]; 1.08 in assay [11]; 1.39 in assay [15]; -0.176 in assay [17]. Further, the composite z-score in assay [18] is 0.127; in assay [19], 0.453; in assay [20] it was -0.0828. Further, the z-score in assay [8] is -0.643 (inactive); in [12] it was 0.77 (inactive); in [13], 0.369 (inactive); in [14], 3.2 (inactive); in assay [16], 0.707 (inactive).

Regarding `COc1ccc([Si](C)(C)[C@@H]2[C@@H](CC(=O)N3CCC[C@H]3CO)O[C@]3(C(=O)N(Cc4cccc(N5CCCCC5=O)c4)c4ccccc43)[C@H]2C)cc1`, the composite z-score in assay [1] is -0.398; in assay [2] it was 0.887; in assay [3] it was -0.116; in assay [4] it was 0.411; in assay [5], 0.0236; in assay [6], 1.07. Moreover, the composite z-score in assay [7] was 1.07; in assay [9], -0.015; in assay [10], -0.0296; in assay [11], 1.57; in [15] it was 1.89; in assay [17], -0.183. Further, the composite z-score in assay [18] was 0.894; in assay [19], 0.625; in assay [20], -0.0828. The z-score was -0.0792 (inactive) in assay [8]; -0.965 (inactive) in assay [12]; -0.388 (inactive) in assay [13]; 0.1 (inactive) in [14]; 0.807 (inactive) in [16].

For the molecule `COCCCNC(=O)[C@@]1(CCC(=O)OC(C)(C)C)COC(c2ccc(OCCCO)cc2)=N1`, the composite z-score is -0.0885 in assay [1]; 0.355 in assay [2]; -0.0659 in assay [3]; 0.611 in assay [4]; 0.844 in assay [5]; 1.63 in assay [6]. The composite z-score in [7] was 1.21; in [9] it was 0.579; in assay [10] it was -0.12; in assay [11], 1.59; in [15], 3.51; in assay [17], -0.0906. Besides, the composite z-score in [18] is 0.337; in assay [19], 0.571; in assay [20], -0.13. The z-score is -0.604 (inactive) in [8]; -0.649 (inactive) in assay [12]; 0.132 (inactive) in assay [13]; -2.07 (inactive) in assay [14]; 0.488 (inactive) in [16].

With `O=C(NCc1ccccc1)[C@@H]1c2ccccc2C(=O)N(Cc2ccc(OC(F)(F)F)cc2)[C@H]1c1ccc(CO)cc1`, the composite z-score in assay [1] is 0.85; in assay [2], 0.0787; in assay [3], -0.0784; in [4] it was -0.225; in assay [5], -0.674; in [6] it was 1.19. For the same molecule, the composite z-score is 0.921 in assay [7]; 0.0209 in assay [9]; 0.321 in [10]; 0.594 in [11]; 2.62 in assay [15]; -0.128 in assay [17]. Moreover, the composite z-score in assay [18] is -0.262; in assay [19], -0.577; in assay [20] it was 0.148. The z-score in [8] was -1.37 (inactive); in assay [12] it was -0.347 (inactive); in assay [13] it was -0.753 (inactive); in assay [14], -0.574 (inactive); in assay [16], 0.301 (inactive).
